Among the test systems are HCT-15 colon; HT29 colon; SNB-75 CNS; SNB-19 CNS; U251 CNS; PC-3 prostate; SK-MEL-5 melanoma; UACC-62 melanoma; LOX IMVI melanoma; SK-MEL-28 melanoma; SK-MEL-2 melanoma; EKVX NSCLC; SN12C renal; UO-31 renal; TK-10 renal; ACHN renal; CAKI-1 renal; A498 renal; HL-60(TB) leukemia; CCRF-CEM leukemia.
Test in all cases: NCI-60 one-dose screen, 48 h (100 = growth as untreated, 0 = no growth, -100 = all killed)
What all share (conditions): 10 µM unless noted

Several values for one entry are separate records, joined by “and”; a condition that tells them apart may be missing. Equal entries are not always repeated. Compounds without any hit were thinned out: in the full panel of roughly 83,000, 20% have a hit.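 Percent growth is the endpoint: 0 to 100 indicates growth inhibition (40 means 60% inhibition), 0 means no net growth, and negative values indicate cell death.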 Activity calls are given as the source filed them. How the source made its calls: active means growth percent below 10; inactive means the rest.

On to `CC1OC(=O)C(C(C)C)NC(=O)C(C(C)C)OC(=O)C(C(C)C)NC(=O)C(C)OC(=O)C(C(C)C)NC(=O)C(C(C)C)OC(=O)C(C(C)C)NC(=O)C(C)OC(=O)C(C(C)C)NC(=O)C(C(C)C)OC(=O)C(C(C)C)NC1=O` (stereo not drawn), for which the growth was -3.27% (active) with HCT-15 colon; -32.3% (active) in the assay on HT29 colon; -18.5% (active) in the assay on SNB-75 CNS; -17% (active) in the assay with SNB-19 CNS; -41.9% (active) with U251 CNS; -49.8% (active) with PC-3 prostate. In addition, the growth is -74.5% (active) in the assay on SK-MEL-5 melanoma; 5.04% (active) with UACC-62 melanoma; -26.4% (active) with LOX IMVI melanoma; -28.8% (active) in the assay with SK-MEL-28 melanoma; -22.4% (active) in the assay with SK-MEL-2 melanoma; -23.9% (active) in the assay on EKVX NSCLC. The growth in the assay with SN12C renal is 3.04% (active); in the assay with UO-31 renal it was 6.58% (active); in the assay on TK-10 renal, 24.6% (inactive); with ACHN renal, -16.5% (active); in the assay with CAKI-1 renal, -5.02% (active); in the assay with A498 renal it was -53.2% (active). The growth in the assay on HL-60(TB) leukemia was -44.6% (active); in the assay with CCRF-CEM leukemia, -20.1% (active).
Regarding `Cc1cc(Br)c([N+](=O)[O-])cc1[N+](=O)[O-]`, the growth was 76.1% (inactive) in the assay on HCT-15 colon; 103% (inactive) in the assay with HT29 colon; 108% (inactive) in the assay on SNB-75 CNS; 103% (inactive) in the assay on SNB-19 CNS; 103% (inactive) with U251 CNS; 91.4% (inactive) in the assay on PC-3 prostate. Moreover, the growth in the assay on SK-MEL-5 melanoma was 100% (inactive); in the assay with UACC-62 melanoma, 102% (inactive); in the assay on LOX IMVI melanoma it was 19.7% (inactive); in the assay on SK-MEL-28 melanoma, 116% (inactive); with SK-MEL-2 melanoma, 111% (inactive); in the assay with EKVX NSCLC, 103% (inactive). Further, the growth was 101% (inactive) with SN12C renal; 114% (inactive) in the assay with UO-31 renal; 110% (inactive) in the assay with TK-10 renal; 106% (inactive) in the assay with ACHN renal; 88.5% (inactive) in the assay with CAKI-1 renal; 97.9% (inactive) with A498 renal. The growth was 59.4% (inactive) in the assay with HL-60(TB) leukemia and 60.5% (inactive) with CCRF-CEM leukemia.
In the case of `CCOP(=O)(NC)OCC`, the growth with HCT-15 colon was 112% (inactive); in the assay with HT29 colon, 109% (inactive); in the assay on SNB-75 CNS, 103% (inactive); in the assay on SNB-19 CNS, 102% (inactive); in the assay with U251 CNS, 107% (inactive); in the assay with PC-3 prostate, 85.4% (inactive). For the same compound, the growth in the assay with SK-MEL-5 melanoma is 100% (inactive); in the assay with UACC-62 melanoma it was 108% (inactive); in the assay on LOX IMVI melanoma, 102% (inactive); with SK-MEL-28 melanoma it was 104% (inactive); in the assay with SK-MEL-2 melanoma, 124% (inactive); with EKVX NSCLC, 146% (inactive). The growth with SN12C renal was 106% (inactive); in the assay on UO-31 renal it was 92.2% (inactive); with TK-10 renal it was 129% (inactive); in the assay on ACHN renal, 108% (inactive); in the assay with CAKI-1 renal it was 111% (inactive); in the assay with A498 renal it was 74.3% (inactive). In addition, the growth was 73.9% (inactive) in the assay on HL-60(TB) leukemia and 93.4% (inactive) in the assay with CCRF-CEM leukemia.
With `CCCCCCCCCCCCCCCC[N+](C)(C)Cc1ccccc1`, the growth was 64% (inactive) and 42% (inactive) in the assay with HCT-15 colon; -43.6% (active) and -81% (active) in the assay on HT29 colon; -21.6% (active) and -70.3% (active) in the assay on SNB-75 CNS; -40.3% (active) in the assay on SNB-19 CNS; -16% (active) and -94.9% (active) in the assay with U251 CNS; -34.9% (active) and -44.1% (active) in the assay with PC-3 prostate. The growth with SK-MEL-5 melanoma was -86.5% (active) and -100% (active); in the assay on UACC-62 melanoma it was -26% (active) and -74.5% (active); in the assay on LOX IMVI melanoma, -79% (active) and -97.1% (active); with SK-MEL-28 melanoma, -27.7% (active) and -58.1% (active); in the assay on SK-MEL-2 melanoma, 25.2% (inactive) and -69% (active); in the assay on EKVX NSCLC, 15.8% (inactive) and -27.6% (active). Moreover, the growth in the assay on SN12C renal was 5.04% (active) and -76.7% (active); in the assay on UO-31 renal, 54.3% (inactive) and 51% (inactive); in the assay on TK-10 renal, 8.74% (active) and -73.5% (active); in the assay with ACHN renal, 55.1% (inactive) and 23.4% (inactive); in the assay with CAKI-1 renal, 84.4% (inactive) and 50.6% (inactive); in the assay on A498 renal, 36.2% (inactive) and 38.2% (inactive). The growth with CCRF-CEM leukemia was -22% (active) and -30.1% (active).
`O=C1NC(=O)C(=Cc2ccccc2)C(=O)N1`: the growth was 98.6% (inactive) and 106% (inactive) in the assay with HCT-15 colon; 105% (inactive) and 99% (inactive) in the assay on HT29 colon; 105% (inactive) and 96.5% (inactive) with SNB-75 CNS; 106% (inactive) in the assay on SNB-19 CNS; 97.4% (inactive) and 92.2% (inactive) with U251 CNS; 81% (inactive) and 96.2% (inactive) in the assay with PC-3 prostate. Also, the growth in the assay with SK-MEL-5 melanoma was 109% (inactive) and 100% (inactive); with UACC-62 melanoma, 90.3% (inactive) and 105% (inactive); in the assay on LOX IMVI melanoma, 94% (inactive) and 97.1% (inactive); in the assay with SK-MEL-28 melanoma, 104% (inactive) and 115% (inactive); in the assay on SK-MEL-2 melanoma, 106% (inactive) and 114% (inactive); in the assay with EKVX NSCLC it was 98.4% (inactive) and 101% (inactive). Besides, the growth is 89.7% (inactive) and 102% (inactive) with SN12C renal; 93.5% (inactive) in the assay with UO-31 renal; 106% (inactive) and 102% (inactive) in the assay with TK-10 renal; 99.5% (inactive) and 112% (inactive) in the assay with ACHN renal; 84.2% (inactive) and 103% (inactive) in the assay with CAKI-1 renal; 128% (inactive) and 94.2% (inactive) in the assay with A498 renal. The growth was 68.3% (inactive) and 105% (inactive) in the assay on HL-60(TB) leukemia; 90.7% (inactive) and 107% (inactive) with CCRF-CEM leukemia.
`N#CCc1ccc(CC#N)cc1`: the growth with HCT-15 colon was 96.5% (inactive); in the assay with HT29 colon it was 92.4% (inactive); in the assay on SNB-75 CNS, 101% (inactive); in the assay with SNB-19 CNS, 93.2% (inactive); in the assay on U251 CNS, 93.6% (inactive); in the assay with PC-3 prostate, 91.2% (inactive). The growth in the assay with SK-MEL-5 melanoma was 101% (inactive); in the assay with UACC-62 melanoma, 92.3% (inactive); in the assay with LOX IMVI melanoma, 101% (inactive); with SK-MEL-28 melanoma, 101% (inactive); in the assay on SK-MEL-2 melanoma, 99.4% (inactive); in the assay on EKVX NSCLC, 97.7% (inactive). Also, the growth was 86.7% (inactive) in the assay with SN12C renal; 89.8% (inactive) in the assay with UO-31 renal; 100% (inactive) with TK-10 renal; 103% (inactive) in the assay on ACHN renal; 97.1% (inactive) in the assay on CAKI-1 renal; 78.8% (inactive) in the assay with A498 renal. Besides, the growth in the assay with HL-60(TB) leukemia was 92.9% (inactive); in the assay on CCRF-CEM leukemia, 100% (inactive).
Turning to `CSc1cc(/C=C(\C)[C@@H]2C[C@@H]3O[C@]3(C)CCC[C@H](C)[C@H](O)[C@@H](C)C(=O)C(C)(C)[C@@H](O)CC(=O)O2)n(CCNC(=O)OC(C)(C)C)n1`, the growth in the assay with HCT-15 colon was 37.1% (inactive); in the assay on HT29 colon it was 28.2% (inactive); in the assay with SNB-75 CNS, 43.9% (inactive); with SNB-19 CNS it was 70.4% (inactive); with U251 CNS, 67.2% (inactive); in the assay on PC-3 prostate, 39% (inactive). Moreover, the growth in the assay on SK-MEL-5 melanoma was 38.4% (inactive); in the assay with UACC-62 melanoma, 43.8% (inactive); in the assay on LOX IMVI melanoma it was 51.1% (inactive); with SK-MEL-28 melanoma it was 79% (inactive); in the assay with SK-MEL-2 melanoma it was 75.6% (inactive); in the assay with EKVX NSCLC it was 78.3% (inactive). Besides, the growth with SN12C renal is 84% (inactive); in the assay with UO-31 renal, 55.5% (inactive); with TK-10 renal, 76.8% (inactive); in the assay with ACHN renal, 77.8% (inactive); in the assay with CAKI-1 renal, 46.4% (inactive); in the assay with A498 renal, 56.6% (inactive). In the assay with CCRF-CEM leukemia, the growth was 63.9% (inactive).

(Values after PubChem BioAssay (NCI).)
